Source: PubChem BioAssay
A selection: hits, their analogues and other compounds. The true share with any hit is near 3.1%.
Mito fusion yeast = mitochondrial division inhibition or fusion activation; AID 485298; actives 0.23% (n = 320,000); Potency, µM (series often up to 46.1 µM), actives largely listed as activators; S. cerevisiae fusion-defective mutant growth rescue, CellTiterGlo 48 h; also: nearly all actives have a fitted effect of over 45% in size
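Yeast fusion mutant, YPEG (non-fermentable carbon), compound, 48 h at 37C non-permissive; CellTiterGlo added, 10 min RT, luminescence read. Rescued growth = division inhibition.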
A549 tox = kills or reduces viability of A549 cells in Nrf2 counter-screen; A549 ARE-Fluc cells, CellTiter-Fluor viability, 18-24 h; Potency, µM (doses to about 46 µM), hits mostly inhibitors; actives 0.16% (n = 390,000); AID 504648
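A549 ARE_Fluc cells in 5% FBS OPTI-MEM were exposed to compounds in concentration-response for 18-24 h at 37 deg C. Viability was read by CellTiter-Fluor fluorescence (Ex 405/Em 525) after 30 min, before the luciferase read.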
Nrf2 block = Nrf2 pathway inhibition. A549 ARE-Fluc reporter, luciferase luminescence, 18-24 h. Potency, µM (doses to about 46 µM), usual class: inhibitors. actives 2.1% (n = 360,000). AID 504444; also: nearly all actives have a fitted effect of over 60% in size
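Reporter: ARE-Fluc in A549. Exposure: 18-24 h, 37 °C, 5% CO2, 5% FBS OPTI-MEM. Readouts: fluorescent cytotoxicity (CellTiter-Fluor), then luminescent Nrf2 signal after BugLite.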
IDH1 R132H inh = inhibitors of human mutant IDH1 R132H. actives 0.093% (n = 390,000). O75874. IDH1-R132H enzyme, NADPH consumption, diaphorase/resazurin fluorescence. Potency, µM (highest dose often 76.6 µM), hits mostly inhibitors. AID 602179; also: nearly all actives have a fitted effect of over 65% in size
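IDH1-R132H (0.5 ug/mL) preincubated 30 min with compound, then NADPH (0.016 mM) and alpha-KG (2 mM) added; 80 min at RT, pH 7.5. Remaining NADPH coupled via diaphorase/resazurin to fluorescence (540/590 nm); concentration-response curves normalized to no-enzyme control.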
TrxR1 substrate = substrates of rat thioredoxin reductase 1; O89049; purified TrxR1 substrate turnover, NADPH consumption readout; Potency, µM (series often up to 114 µM); actives 0.01% (n = 390,000); AID 588456; also: nearly all actives have a fitted effect of over 50% in size
Target sequence (O89049 whole entry, looked up): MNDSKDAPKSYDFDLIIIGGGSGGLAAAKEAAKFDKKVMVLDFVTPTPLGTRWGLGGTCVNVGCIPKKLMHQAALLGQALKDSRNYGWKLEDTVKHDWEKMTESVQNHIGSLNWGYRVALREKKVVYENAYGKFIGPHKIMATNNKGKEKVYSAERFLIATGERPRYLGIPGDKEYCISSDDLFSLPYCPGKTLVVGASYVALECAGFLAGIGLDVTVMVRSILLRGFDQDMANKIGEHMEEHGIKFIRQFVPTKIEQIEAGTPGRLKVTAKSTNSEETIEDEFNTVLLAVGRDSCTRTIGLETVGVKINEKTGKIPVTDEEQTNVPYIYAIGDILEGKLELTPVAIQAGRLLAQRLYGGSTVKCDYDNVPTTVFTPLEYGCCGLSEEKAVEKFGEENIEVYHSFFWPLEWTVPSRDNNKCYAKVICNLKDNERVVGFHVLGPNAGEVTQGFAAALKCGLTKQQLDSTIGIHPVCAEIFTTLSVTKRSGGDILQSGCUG
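Rat TrxR1, dispensed at 90 nM, was prereduced with 400 uM NADPH (final) for 5 min at ~22 deg C, then incubated with compound 15 min before 400 uM selenite. A first-read NADPH fluorescence drop versus no-compound background flagged substrates.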
rTrxR1 inhibitor = rat TrxR1 inhibition; O89049; recombinant rTrxR1, NADPH fluorescence consumption, selenite substrate; Potency, µM (highest dose often 114 µM), hits mostly inhibitors; actives 1% (n = 390,000); also: nearly all actives have a fitted effect of over 65% in size
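Rat TrxR1 (90 nM in the dispensed reagent) was pre-reduced with 400 uM NADPH for 5 min at room temperature, then incubated with compound for 15 min. After 400 uM selenite was added, NADPH fluorescence (Ex 340/Em 450 nm) was followed for 8 min.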
A number is an active result; 0 = inactive; ? = inconclusive; - = no result shown; ! = repeats disagree; [ ] = dose if it differs, or a comment. Calls follow the shape of the dose curve; as a rule, active = well fitted curve in the direction sought with a large enough effect; inconclusive = small, poorly fitted or top-dose-only effect, or another doubt; inactive = no such curve, though single readings can be large; an effect the other way counts as inactive or inconclusive.

SMILES	Mito fusion yeast	A549 tox	Nrf2 block	IDH1 R132H inh	TrxR1 substrate	rTrxR1 inhibitor
Cc1cc(NS(=O)(=O)c2ccc(NC(=O)/C=C/c3ccccc3)cc2)nc(C)n1	-	0	0	0	0	0
Cc1ccc(C(=O)Nc2ccc3oc(-c4ccccc4C)nc3c2)cc1	-	0	6.51µM	-	0	0
Cc1ccc2nc(-c3cccc(-c4nc5ccc(C)cc5o4)n3)oc2c1	-	0	0	-	0	0
Cc1ccc(NC(=O)Cn2c(=O)n(-c3ccccc3)c(=O)c3ccc(C(=O)NCc4ccc5c(c4)OCO5)cc32)c(C)c1	-	0	7.3µM	0	0	0
O=C(Nc1ccccc1N1CCOCC1)c1ccc([N+](=O)[O-])o1	0	0	0	0	0	?
CC(=O)NS(=O)(=O)c1ccc(NC(=O)c2cccc(S(=O)(=O)N3CCc4ccccc43)c2)cc1	0	0	0	0	0	0
O=C(/C=C/c1ccc(Br)o1)NCc1ccccc1	0	0	0	0	0	4µM
COc1ccc(S(=O)(=O)N2CCOCC2)cc1NC(=O)CN(C)Cc1c(F)cccc1Cl	0	0	21µM	0	0	0
CCC1CCC2(C1)N=C(Nc1nc3ccccc3o1)NC1=C2C(=O)CCC1 (stereo unspecified)	-	0	?	-	-	-
Cc1cccc(OCCSc2nc3ccc(NC(=O)c4cccs4)cc3s2)c1	-	0	23µM	0	0	0
C/C(=N\NC(=O)c1cc(-c2cccnc2)nc2ccccc12)c1ccc(O)cc1O	0	?	15µM	0	0	0
Cc1ccnc(NC(c2ccccc2F)c2ccc3cccnc3c2O)c1 (stereo unspecified)	-	0	?	0	0	?
CCCCOc1ccc(CSc2nc(C)[nH]c2[N+](=O)[O-])cc1[N+](=O)[O-]	0	?	14.6µM	0	0	0
COCCNC(=S)N1CCN(c2nc(-c3ccccc3)cs2)CC1	0	0	0	0	0	0
Cc1ccc(NC(=O)C(C)OC(=O)c2ccc(NS(=O)(=O)c3ccc(F)c(F)c3)cc2)cc1 (stereo unspecified)	0	0	?	0	0	0
COc1ccc(S(=O)(=O)Nc2cccc3cccnc23)c([N+](=O)[O-])c1	-	?	7.3µM	-	0[0.457 µM]	0
COc1ccc(CN(C)C(=O)c2ccc(COc3ccccc3)cc2)c(OC)c1	0	0	?	0	0	0
CCc1cc2c(cc3c(=O)n(CC(=O)NC(C)c4ccccc4)ncn32)s1 (stereo unspecified)	-	0	0	0	0	0
CN(CCOc1ccc(Cl)cc1)C(=O)c1ccccc1SCC(=O)N1CCCC1	0	0	13µM	0	0	0
COc1ccccc1NC(=O)NCCc1ccccc1	0	0	0	0	0	0
Cc1ccc2c(c1)N(S(=O)(=O)c1ccc(CN3C(=O)c4cccnc4C3=O)cc1)CCO2	11µM	0	0	0	0	0
CN(Cc1ccccc1)C(=O)C1CCC(CNS(=O)(=O)c2cccc3cccnc23)CC1 (stereo unspecified)	0	0	16.4µM	0	0	0
CC(=O)N1CCSc2ccc(S(=O)(=O)Nc3ccccc3C)cc21	0	0	13µM	0	0	0
O=C1CC(c2ccc(O)cc2)Oc2cc(O)cc(O)c21 (stereo unspecified)	0	0	0	0	0	0
CC(C1CC1)N(Cc1ccccc1)C(=O)NC(=O)c1ccccc1 (stereo unspecified)	0	0	0	0	0	0
SMILES	Mito fusion yeast	A549 tox	Nrf2 block	IDH1 R132H inh	TrxR1 substrate	rTrxR1 inhibitor
CC(C)(C)NC(=O)CSc1nc2ccc(NC(=O)CSc3nnc(N)s3)cc2s1	0	0	21µM	0	0	0
COc1ccc(N2CCN(C(=O)c3cc4c(C)nc5ccccc5c4o3)CC2)cc1	0	0	?	0	0	0
O=C(O)C1Nc2c(O)cccc2C2C=CCC12 (stereo unspecified)	0	0	0	0	0	35µM
CCOC(=O)c1ccccc1NC1c2ccccc2C(=O)N1C1CCN(C(=O)OCC)CC1 (stereo unspecified)	35µM	0	16µM	0	0	0
Cc1cccc(NC(=O)CSCC(=O)Nc2cccc(S(=O)(=O)N3CCCCCC3)c2)c1	0	0	?	0	0	0
O=C(N[C@@H](Cc1ccccc1)C(=O)N[C@@H](Cc1ccccc1)C(=O)O)OCc1ccccc1	0	0	0	0	0	0
O=C(COc1ccc(Cl)cc1Cl)N/N=C/c1ccc[nH]1	0	?	9.2µM	0	0	0
COc1ccc2c(c1)CCc1cc(C(=O)N3CCN(c4ccc(N5CCOCC5)nn4)CC3)sc1-2	0	0	18µM	0	0	0
CC(C)=CCC/C(C)=C/CNC(=O)C[C@H]1C[C@H](C(=O)N(C(C)C)C(C)C)[C@@]2(C)c3[nH]c4cc(CCC(=O)N(C)C)ccc4c3CCN2C1=O	-	0	21µM	?	0	0
Cn1c(CSc2nc3ccc(Br)cc3[nH]2)nc2ccccc21	0	?	21µM	0	0	0
CCOC(=O)N1CCN(C(=O)CCNS(=O)(=O)c2cc(Br)cnc2N)CC1	0	0	0	0	0	0
CC1CCN(c2nc3nonc3nc2Nc2ccc(F)cc2)CC1	0	?	9.2µM	0	0	0
COc1ccc(N2CCN(c3oc(/C=C/c4cc(OC)c(OC)c(OC)c4)nc3C#N)CC2)cc1	-	0	0	0	0	0
Nc1ccc(N2CCCCC2)c(S(=O)(=O)Nc2ccccc2Cl)c1	0	0	0	0	0	0
N#C/C(=C\c1cccc(O)c1)C(=O)N1CCCCC1	0	0	0	0	0	?
COc1ccc(-c2ncncc2-c2csc(C)n2)c(O)c1OC	0	0	0	0	0	0
Cc1ccc(N(C(=O)CCC(=O)Nc2cc(C)on2)C(C(=O)NC2CCCC2)c2cccs2)cc1 (stereo unspecified)	0	0	0	0	0	0
CN(C)c1ccc(N=Nc2ccnc3ccccc23)cc1	-	-	-	-	0	0
Cc1ccc(/C=C2\SC(=S)N(CCCC(=O)Nc3ccc(O)cc3)C2=O)cc1	0	0	16µM	0	0	0
CCCCCCCCn1c2c(c(=N)c3ccccc31)CCC2	0	?	2.9µM	0	0	0
COc1cccc(NS(=O)(=O)c2ccc3c(c2)C2C=CCC2C(c2ccc(C(=O)O)cc2)N3)c1 (stereo unspecified)	0	0	0	0	0	40µM
COc1ccc(Cn2c(=O)[nH]c3cc(C(=O)N4CCN(c5ccccc5OC)CC4)ccc3c2=O)cc1	0	0	21µM	0	0[0.0914 µM]	0
COc1ccc(C/C(N)=N/OC(=O)C(c2ccccc2)c2ccccc2)cc1OC	0	0	23µM	0	0	0
O=S(=O)(Nc1cccc2ccccc12)c1cccs1	0	0	0	0	0	0
COC(=O)c1c(C)oc2ccc(N(C(=O)c3ccncc3)S(=O)(=O)c3ccc(C)cc3C)cc12	0	?	6.5µM	0	0	0
O=Cc1sc(=O)n(Cc2cccc(C(=O)O)c2)c1Cl	0	0	0	0	0	3.2µM
C=C(/C=C/c1ccc(N(C)C)cc1)c1nc2ccccc2s1	-	-	-	-	0	0
